Only some compounds are listed: those with a hit (about 2.6% of all), similar ones and a draw of the others.
ATXN2 expr inh: Primary qHTS for Inhibitors of ATXN expression | Potency, µM (highest dose often 57 µM), without a hit: at the top dose activity change, negative = inhibition, actives largely listed as inhibitors | HEK-293 ATXN2-luciferase reporter, luminescence, 24 h | 0.72% of 360,000 active; further: potency means the concentration at half of the fitted maximal effect; on the % scale 0 is the no-effect control and ±100 the full control effect; nearly all actives have a fitted effect of over 55% in size
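ATXN2-luciferase reporter cells (luciferase flanked by upstream and downstream ATXN2 gene portions) were treated 24 h at 37 °C with compounds at up to 57 uM. SteadyGlo luminescence gave expression; GF-AFC fluorescence gave viability.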
Giardia killer: Small Molecules that selectively kill Giardia lamblia: qHTS; Giardia lamblia trophozoite viability; activity change, % at 7.66 µM, hits read low; 0.15% of 340,000 active; AID 540267, 2011; in the data active means activity change below about -80%; inconclusive means between about -30% and that limit;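 further: parasites exposed to compound for two days anaerobically before the ATP read; on the % scale 0 is the no-effect control and ±100 the full control effect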
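Killing of trophozoites was scored by loss of ATP luminescence after a 48 hrs anaerobic exposure to compounds at 37 deg C, using 100 cells per well.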
TGFb SMAD3 inh: qHTS for Inhibitors of TGF-b; HepG2 CAGA-GFP TGF-b/SMAD3 reporter, GFP fluorescence, 18 h; TGF-beta stimulated, 500 pg/mL final; Potency, µM (top dose mostly 46.1 µM), without a hit: at the highest dose activity, negative = inhibition, usual class: inhibitors; 1.2% of 410,000 active; AID 588855, 2011; further: potency means the concentration at half of the fitted maximal effect; on the % scale 0 is the no-effect control and ±100 the full control effect; nearly all actives have a fitted effect of over 65% in size
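First, reporter cells (HEPG2 CAGA-GFP) rested 2 h at 37 degrees C. Next, compounds were pinned in and TGF-beta added to 500 pg/mL final. After 18 h, GFP was imaged per cell and summed per well.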
HepG2 viability: qHTS for Inhibitors of TGF-b: Cytotox Counterscreen; HepG2 CAGA-GFP viability, ATP luminescence, 18 h; Potency, µM (series often up to 46.1 µM), for inactives: top-dose activity change, negative = cytotoxicity, actives largely listed as cytotoxic; 0.76% of 410,000 active; AID 588856, 2011; further: potency means the concentration at half of the fitted maximal effect
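CellTiter-Glo luminescence gave cytotoxicity after 18 hours at 37 degrees C. The cells were HepG2 CAGA-GFP in 1% FBS DMEM, stimulated with 500 pg/mL TGF-beta after compound addition. %Activity was normalised to no-cell wells (complete cell-killing) and DMSO (no toxicity), and curves were fitted and classified.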
S2 tox: Viability Counterscreen for Primary qHTS for Inhibitors of ATXN expression; S2 cells (HEK-293 line with an ATXN2-luciferase reporter) viability, CellTiter-Fluor protease fluorescence, 24 h; Potency, µM (highest dose often 56.7 µM), usual class: cytotoxic; 0.49% of 400,000 active; AID 651635, 2014; further: potency means the concentration at half of the fitted maximal effect; nearly all actives have a fitted effect of over 40% in size
uPA generation: qHTS for Inhibitors of Cell Surface uPA Generation. AID 540303, 2011. 0.31% of 330,000 active. cell surface uPA generation assay, qHTS. Potency, µM (top dose mostly 38.3 µM), for the others: top-dose activity change, negative = inhibition, actives largely listed as inhibitors; active means well fitted inhibition curve with a large enough effect; inconclusive means small, poorly fitted or top-dose-only effect; inactive means no such curve, though single readings can be large or run the other way; tested in mouse RAW 264.7 cells; further: potency means the concentration at half of the fitted maximal effect; on the % scale 0 is the no-effect control and ±100 the full control effect; nearly all actives have a fitted effect of over 55% in size
An asterisk follows results filed as active; [ ] = another dose, or the depositor's remark. Unless noted, the call rests on the fitted dose curve; in most records, active means well fitted curve in the direction sought with a large enough effect; inconclusive means small, poorly fitted or top-dose-only effect, or another doubt; inactive means no such curve, though single readings can be large; an effect the other way counts as inactive or inconclusive.

`CCOc1cc(/C=N/N=C(\N)c2nonc2N)cc(Br)c1OCc1cccc2ccccc12` gave ATXN2 expr inh inconclusive, Giardia killer -17, TGFb SMAD3 inh inconclusive, HepG2 viability 11µM*, S2 tox inconclusive and uPA generation -1%.
Screening CCc1ccc(OCC(=O)NC(=S)Nc2ccc(C(=O)O)cc2)cc1 returned ATXN2 expr inh 6%, Giardia killer 15, TGFb SMAD3 inh -10%, HepG2 viability -1%, S2 tox inactive and uPA generation 1%.
COc1ccc(-c2nn(-c3ccc(F)cc3)c3c2cnc2cc4c(cc23)OCO4)cc1 was read as ATXN2 expr inh 12%, TGFb SMAD3 inh 0%, HepG2 viability -7% and S2 tox inactive.
For COc1ccccc1N(Cc1ccccc1)S(=O)(=O)c1cccc(C(=O)NC2CC(C)(C)NC(C)(C)C2)c1 the results were ATXN2 expr inh inconclusive, Giardia killer -15, TGFb SMAD3 inh -15%, HepG2 viability 13µM*, S2 tox inconclusive and uPA generation -6%.
COc1c(OC)c(O)c2c(=O)cc(-c3c(O)cccc3O)oc2c1OC was read as ATXN2 expr inh 34%, Giardia killer -16, TGFb SMAD3 inh 10%, HepG2 viability -7%, S2 tox inactive and uPA generation 7.1µM*.
For C=CCN(C(=O)CCc1ccccc1OC)c1nc(-c2ccc(S(C)(=O)=O)cc2)cs1 the results were ATXN2 expr inh 6%, Giardia killer -27, TGFb SMAD3 inh 1%, HepG2 viability 4.5µM*, S2 tox inactive and uPA generation -2%.
`Cc1[nH]c2ccccc2c1C(=O)CCl` gave Giardia killer -23, TGFb SMAD3 inh inconclusive, HepG2 viability -5%, S2 tox 11µM* and uPA generation 8.9µM*.
For CC[n+]1ccnc2ccccc21 the results were TGFb SMAD3 inh 3.2µM* and HepG2 viability 3.5µM*.
For COc1ccc(CN2C(=O)C(CC(=O)NCCCCc3ccccc3)CC(C(=O)N(C(C)C)C(C)C)=C2C)cc1 (stereo not given) the results were ATXN2 expr inh inconclusive, TGFb SMAD3 inh inconclusive, HepG2 viability -15% and S2 tox inconclusive.
For CCCCCCCCCCn1c2c(c(=N)c3c1CCC3)CCC2 the results were ATXN2 expr inh inconclusive, Giardia killer 17, TGFb SMAD3 inh 13µM*, HepG2 viability -97%, S2 tox inconclusive and uPA generation -7%.
`Cc1cnc(SCC2CCCO2)nc1C1CCCN(Cc2cc3c(cc2Cl)OCO3)C1` (stereo not given) gave S2 tox inactive.
Screening COc1cccc(CN2C(=O)NC(C)(C3CCN(Cc4cnn(C)c4C)CC3)C2=O)c1OC (stereo not given) returned S2 tox inactive.
`Cc1ccccc1-c1nc(CS(=O)(=O)CC(=O)NCCc2ccccc2)c(C)o1` gave ATXN2 expr inh -6%, Giardia killer -7, TGFb SMAD3 inh 14µM*, HepG2 viability -14%, S2 tox inactive and uPA generation -11%.
`CN(C)C1(CNC(=O)C2CCC(=O)N(Cc3ccc(Cl)cc3)C2)CCCCC1` (stereo not given) gave Giardia killer -25, TGFb SMAD3 inh 2%, HepG2 viability 14µM*, S2 tox inactive and uPA generation -7%.
Cc1nc2cc(NC(=O)[C@@H]3C[C@@H](Sc4ccccn4)CN3Cc3cccc(F)c3)ccc2s1 was read as S2 tox inactive.
For COCCNC(=O)c1cccc(S(=O)(=O)N2CC3(C)CC2CC(C)(C)C3)c1 (stereo not given) the results were ATXN2 expr inh -5%, Giardia killer -18, TGFb SMAD3 inh 6%, HepG2 viability 9%, S2 tox inactive and uPA generation 4µM*.
`COc1ccc(OC)c2cc3ccccc3cc12` gave ATXN2 expr inh 18µM*, Giardia killer -1, TGFb SMAD3 inh -6%, HepG2 viability -7% and uPA generation 0%.
Screening CCOC(=O)C1CCN(C2=NC(=O)/C(=C/c3ccc(Cl)cc3)S2)CC1 returned ATXN2 expr inh -4%, Giardia killer -3, TGFb SMAD3 inh 0%, HepG2 viability -5%, S2 tox inactive and uPA generation 1%.
For NCCCn1c(C(=O)c2ccc(Cl)cc2)c2ccc([N+](=O)[O-])cc2[n+]1[O-] the results were ATXN2 expr inh inconclusive, Giardia killer inconclusive, TGFb SMAD3 inh 10µM*, HepG2 viability -32%, S2 tox inconclusive and uPA generation inconclusive.
For COc1cccc(-c2nc(CS(=O)(=O)CC(=O)NCCc3ccc(Cl)cc3)c(C)o2)c1 the results were TGFb SMAD3 inh 11µM* and HepG2 viability -41%.
OCCNc1ncnc2c1c(-c1ccccc1)c(-c1ccccc1)n2Cc1ccco1 was read as ATXN2 expr inh -1%, Giardia killer -2, TGFb SMAD3 inh 3%, HepG2 viability -44%, S2 tox inactive and uPA generation 4%.
For Cc1cc(Br)c(OCc2ccc(C(=O)N/N=C/c3ccc[nH]3)cc2)c(Br)c1 the results were ATXN2 expr inh -63%, Giardia killer 0, TGFb SMAD3 inh 1.1µM*, HepG2 viability -95%, S2 tox inconclusive and uPA generation 0.18µM*.
Screening Cc1nc2c(OCc3ccc(F)cc3)cccn2c1N(C)C(=O)CCC1CCCC1 returned ATXN2 expr inh inconclusive, TGFb SMAD3 inh -3%, HepG2 viability -11% and S2 tox inconclusive.
Screening CC(=O)Nc1ccc(NC(=O)Nc2cccc(Cl)c2)cc1 returned ATXN2 expr inh 24%, Giardia killer -8, TGFb SMAD3 inh -2%, HepG2 viability 2%, S2 tox inactive and uPA generation 1%.
Screening O=C(Nc1ccc(Oc2cccnc2)cc1)c1ccc([N+](=O)[O-])cc1 returned ATXN2 expr inh -26%[11.3 µM], Giardia killer -17, TGFb SMAD3 inh -7%, HepG2 viability -26%, S2 tox inactive and uPA generation -1%.
For CC(C)COC(=O)N(C)C[C@@H]1OCc2cnnn2CCCC(=O)N([C@H](C)CO)C[C@H]1C the results were ATXN2 expr inh 6%, TGFb SMAD3 inh -5%, HepG2 viability -44% and S2 tox inactive.
`Cc1cc2sc3ccc(C#CC4(O)CCCCC4)cc3c(=O)c2cc1C` gave ATXN2 expr inh -59%, Giardia killer inconclusive, TGFb SMAD3 inh 0%, HepG2 viability -6%, S2 tox inactive and uPA generation 10µM*.
Screening CN(Cc1cnc2ccccn12)C(=O)c1cc(NC(=O)c2ccccc2)cc2ncn(C3CCCC3)c12 returned S2 tox inactive.
Screening CCCCCCCCN1C(=O)[C@H](CC(=O)NCCc2ccccc2OC)C[C@@]2(C(=O)OCC)CCCC=C12 returned ATXN2 expr inh inconclusive and S2 tox 22µM*.

Compound activity deposited in PubChem by National Center for Advancing Translational Sciences (NCATS).
